Source: paper PMC7862700, “An all-to-all approach to the identification of sequence-specific readers for epigenetic DNA modifications on cytosine”

Assays:
Assay in all cases: DAPPL (digital affinity profiling via proximity ligation, sequencing); 10 mM Tris-HCl pH 7.5, 50 mM NaCl, 1 mM DTT, 4% glycerol, room temperature, 30 min; GST-TFs on glutathione beads, 16-mer random dsDNA library, 0.1% formaldehyde crosslink after washing; high values mean tight binding
FEV = target: T1, FEV (Homo sapiens, UniProt Q99581 1-238); conditions: protein: recombinant; tags: N-terminal GST; dsDNA, one strand shown
T1 sequence: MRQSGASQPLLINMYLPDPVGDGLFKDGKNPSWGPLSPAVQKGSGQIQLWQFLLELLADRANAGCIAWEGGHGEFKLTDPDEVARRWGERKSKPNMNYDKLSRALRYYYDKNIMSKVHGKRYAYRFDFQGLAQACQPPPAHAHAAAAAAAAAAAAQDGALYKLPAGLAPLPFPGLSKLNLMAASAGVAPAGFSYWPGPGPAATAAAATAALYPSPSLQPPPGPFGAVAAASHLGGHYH
Method in brief: (§1)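 Binding signal is given per hexamer as its read frequency for a factor divided by its frequency in the tag-only sample. GST-fused human transcription factors were expressed in yeast, captured on glutathione beads, barcoded with DNA and pooled with that sample, then incubated with 200 nmole of a 16-mer random double-stranded DNA library in Tris/NaCl/DTT/glycerol buffer for 30 min at room temperature. The pools were then washed, crosslinked, proximity-ligated, amplified by PCR and sequenced on an Illumina NextSeq500.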

ETV5 = ETV5 (Homo sapiens, UniProt P41161 1-510); conditions: protein: recombinant; tags: N-terminal GST; dsDNA, one strand shown
Sequence of ETV5 (P41161 whole entry): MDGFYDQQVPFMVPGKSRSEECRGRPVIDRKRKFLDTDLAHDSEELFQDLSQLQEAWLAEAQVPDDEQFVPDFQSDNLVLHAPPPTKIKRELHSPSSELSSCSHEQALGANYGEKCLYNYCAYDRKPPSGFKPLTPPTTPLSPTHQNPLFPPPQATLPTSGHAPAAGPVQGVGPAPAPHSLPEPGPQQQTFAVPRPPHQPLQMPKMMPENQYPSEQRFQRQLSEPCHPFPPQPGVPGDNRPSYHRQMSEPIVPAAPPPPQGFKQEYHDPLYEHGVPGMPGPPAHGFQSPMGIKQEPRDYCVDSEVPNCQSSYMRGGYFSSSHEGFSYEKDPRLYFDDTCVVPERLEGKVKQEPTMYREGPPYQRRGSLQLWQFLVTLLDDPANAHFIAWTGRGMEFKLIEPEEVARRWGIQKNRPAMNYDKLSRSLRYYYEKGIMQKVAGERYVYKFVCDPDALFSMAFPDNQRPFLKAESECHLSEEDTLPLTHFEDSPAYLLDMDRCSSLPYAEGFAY
Method in brief: as §1

HSF1 = HSF1 (Homo sapiens, UniProt Q00613 1-529); conditions: protein: recombinant; tags: N-terminal GST; chain copies: 3; dsDNA, one strand shown
Sequence of HSF1 (Q00613 whole entry): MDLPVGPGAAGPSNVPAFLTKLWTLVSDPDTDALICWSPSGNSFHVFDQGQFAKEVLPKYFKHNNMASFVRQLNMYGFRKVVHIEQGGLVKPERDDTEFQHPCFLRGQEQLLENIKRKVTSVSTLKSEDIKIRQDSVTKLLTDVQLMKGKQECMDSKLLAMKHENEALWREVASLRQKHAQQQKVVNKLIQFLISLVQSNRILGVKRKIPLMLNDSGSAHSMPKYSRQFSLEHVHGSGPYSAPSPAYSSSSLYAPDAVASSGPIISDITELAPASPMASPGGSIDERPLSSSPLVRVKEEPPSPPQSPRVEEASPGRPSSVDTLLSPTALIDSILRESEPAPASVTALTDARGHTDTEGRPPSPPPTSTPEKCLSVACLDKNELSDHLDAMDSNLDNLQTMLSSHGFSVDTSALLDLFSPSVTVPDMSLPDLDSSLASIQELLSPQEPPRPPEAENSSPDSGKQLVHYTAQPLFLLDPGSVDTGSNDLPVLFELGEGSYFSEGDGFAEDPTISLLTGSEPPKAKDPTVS
Method in brief: as §1

SPIC = target: T2, SPIC (Homo sapiens, UniProt Q8N5J4 1-248); conditions: protein: recombinant; tags: N-terminal GST; dsDNA, one strand shown
T2 sequence: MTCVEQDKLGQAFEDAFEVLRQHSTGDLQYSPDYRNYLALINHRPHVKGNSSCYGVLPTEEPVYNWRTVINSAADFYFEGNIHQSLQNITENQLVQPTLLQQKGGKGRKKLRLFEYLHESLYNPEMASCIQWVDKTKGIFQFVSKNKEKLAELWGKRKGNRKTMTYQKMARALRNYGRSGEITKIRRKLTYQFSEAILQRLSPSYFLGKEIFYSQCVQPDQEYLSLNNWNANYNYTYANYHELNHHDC
Method in brief: as §1

ELF4 = ELF4 (Homo sapiens, UniProt Q99607 1-663); conditions: protein: recombinant; tags: N-terminal GST; dsDNA, one strand shown
Sequence of ELF4 (Q99607 whole entry): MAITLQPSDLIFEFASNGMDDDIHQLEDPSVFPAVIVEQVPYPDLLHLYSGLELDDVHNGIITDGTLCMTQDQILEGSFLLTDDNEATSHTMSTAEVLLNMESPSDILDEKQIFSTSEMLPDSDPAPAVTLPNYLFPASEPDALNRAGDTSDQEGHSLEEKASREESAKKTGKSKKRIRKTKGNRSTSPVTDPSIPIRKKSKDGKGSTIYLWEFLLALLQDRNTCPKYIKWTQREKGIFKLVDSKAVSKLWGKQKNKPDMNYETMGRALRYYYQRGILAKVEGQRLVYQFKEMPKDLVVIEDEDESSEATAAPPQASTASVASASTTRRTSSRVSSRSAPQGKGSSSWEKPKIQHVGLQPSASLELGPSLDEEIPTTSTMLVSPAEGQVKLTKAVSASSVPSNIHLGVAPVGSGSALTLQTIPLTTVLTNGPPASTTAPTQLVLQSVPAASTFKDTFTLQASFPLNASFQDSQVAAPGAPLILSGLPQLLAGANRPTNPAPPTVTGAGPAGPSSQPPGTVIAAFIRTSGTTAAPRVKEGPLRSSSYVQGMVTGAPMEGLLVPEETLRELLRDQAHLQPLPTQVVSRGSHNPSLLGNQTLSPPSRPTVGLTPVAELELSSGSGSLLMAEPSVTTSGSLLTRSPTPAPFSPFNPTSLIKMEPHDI
Method in brief: as §1

ELK4 = target: T3, ELK4 (Homo sapiens, UniProt P28324-2 1-405); conditions: protein: recombinant; tags: N-terminal GST; dsDNA, one strand shown
T3 sequence: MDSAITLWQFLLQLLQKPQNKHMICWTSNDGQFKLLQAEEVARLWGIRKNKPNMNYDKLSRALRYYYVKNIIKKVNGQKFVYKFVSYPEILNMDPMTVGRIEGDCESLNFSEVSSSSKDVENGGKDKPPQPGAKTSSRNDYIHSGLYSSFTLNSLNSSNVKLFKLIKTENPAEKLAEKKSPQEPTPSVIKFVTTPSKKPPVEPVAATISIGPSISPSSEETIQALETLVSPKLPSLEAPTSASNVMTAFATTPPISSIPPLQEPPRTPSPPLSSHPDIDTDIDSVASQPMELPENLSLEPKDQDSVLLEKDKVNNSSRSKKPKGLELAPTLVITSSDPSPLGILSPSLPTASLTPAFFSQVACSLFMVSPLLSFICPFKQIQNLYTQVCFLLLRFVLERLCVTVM
Method in brief: as §1

ETV2 = target: T4, ETV2 (Homo sapiens, UniProt O00321 1-342); conditions: protein: recombinant; tags: N-terminal GST; dsDNA, one strand shown
T4 sequence: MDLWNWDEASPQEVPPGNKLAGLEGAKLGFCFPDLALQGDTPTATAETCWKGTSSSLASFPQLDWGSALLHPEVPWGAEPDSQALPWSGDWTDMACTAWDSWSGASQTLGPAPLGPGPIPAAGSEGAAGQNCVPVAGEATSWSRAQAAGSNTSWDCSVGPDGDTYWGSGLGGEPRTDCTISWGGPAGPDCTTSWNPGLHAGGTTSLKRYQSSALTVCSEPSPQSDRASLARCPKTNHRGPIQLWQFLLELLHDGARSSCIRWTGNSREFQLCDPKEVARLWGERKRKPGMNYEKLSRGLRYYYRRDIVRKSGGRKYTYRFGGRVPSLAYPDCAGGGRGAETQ
Method in brief: as §1

ELF3 = target: T5, ELF3 (Homo sapiens, UniProt P78545 1-371); conditions: protein: recombinant; tags: N-terminal GST; dsDNA, one strand shown
T5 sequence: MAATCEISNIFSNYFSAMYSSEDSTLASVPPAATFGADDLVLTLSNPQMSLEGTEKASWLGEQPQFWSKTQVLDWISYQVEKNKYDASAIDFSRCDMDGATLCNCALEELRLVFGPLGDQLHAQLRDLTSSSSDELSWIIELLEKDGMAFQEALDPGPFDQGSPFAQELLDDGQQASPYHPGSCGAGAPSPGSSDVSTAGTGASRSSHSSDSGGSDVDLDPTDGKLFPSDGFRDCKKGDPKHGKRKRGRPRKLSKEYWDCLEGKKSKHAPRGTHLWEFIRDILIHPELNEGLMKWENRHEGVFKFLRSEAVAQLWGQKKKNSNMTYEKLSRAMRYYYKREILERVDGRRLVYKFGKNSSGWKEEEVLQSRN
Method in brief: as §1

CRX = CRX (Homo sapiens, UniProt O43186 1-299); conditions: protein: recombinant; tags: N-terminal GST; dsDNA, one strand shown
Sequence of CRX (O43186 whole entry): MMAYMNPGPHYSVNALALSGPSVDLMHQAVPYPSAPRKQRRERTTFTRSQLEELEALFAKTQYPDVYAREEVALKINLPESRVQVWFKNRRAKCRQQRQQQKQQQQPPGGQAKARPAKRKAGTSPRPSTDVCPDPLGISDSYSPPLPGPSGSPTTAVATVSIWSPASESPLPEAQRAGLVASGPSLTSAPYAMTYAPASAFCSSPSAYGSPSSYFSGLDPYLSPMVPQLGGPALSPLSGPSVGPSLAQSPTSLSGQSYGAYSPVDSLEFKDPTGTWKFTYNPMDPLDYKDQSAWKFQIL
Method in brief: as §1

ETV1 = ETV1 (Homo sapiens, UniProt P50549 1-477); conditions: protein: recombinant; tags: N-terminal GST; dsDNA, one strand shown
Sequence of ETV1 (P50549 whole entry): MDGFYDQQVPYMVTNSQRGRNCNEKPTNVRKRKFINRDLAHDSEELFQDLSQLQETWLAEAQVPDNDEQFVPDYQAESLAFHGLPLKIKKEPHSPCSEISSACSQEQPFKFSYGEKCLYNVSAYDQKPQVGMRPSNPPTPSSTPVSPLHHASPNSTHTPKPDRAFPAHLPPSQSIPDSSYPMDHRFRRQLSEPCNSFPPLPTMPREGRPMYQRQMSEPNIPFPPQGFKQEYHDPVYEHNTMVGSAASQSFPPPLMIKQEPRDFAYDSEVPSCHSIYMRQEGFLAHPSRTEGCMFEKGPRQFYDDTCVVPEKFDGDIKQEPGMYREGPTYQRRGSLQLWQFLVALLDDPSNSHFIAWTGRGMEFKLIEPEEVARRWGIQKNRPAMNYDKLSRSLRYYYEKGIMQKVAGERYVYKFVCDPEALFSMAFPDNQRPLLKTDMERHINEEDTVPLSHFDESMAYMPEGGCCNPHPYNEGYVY
Method in brief: as §1

ERF = target: T6, ERF (Homo sapiens, UniProt P50548 1-548); conditions: protein: recombinant; tags: N-terminal GST; dsDNA, one strand shown
T6 sequence: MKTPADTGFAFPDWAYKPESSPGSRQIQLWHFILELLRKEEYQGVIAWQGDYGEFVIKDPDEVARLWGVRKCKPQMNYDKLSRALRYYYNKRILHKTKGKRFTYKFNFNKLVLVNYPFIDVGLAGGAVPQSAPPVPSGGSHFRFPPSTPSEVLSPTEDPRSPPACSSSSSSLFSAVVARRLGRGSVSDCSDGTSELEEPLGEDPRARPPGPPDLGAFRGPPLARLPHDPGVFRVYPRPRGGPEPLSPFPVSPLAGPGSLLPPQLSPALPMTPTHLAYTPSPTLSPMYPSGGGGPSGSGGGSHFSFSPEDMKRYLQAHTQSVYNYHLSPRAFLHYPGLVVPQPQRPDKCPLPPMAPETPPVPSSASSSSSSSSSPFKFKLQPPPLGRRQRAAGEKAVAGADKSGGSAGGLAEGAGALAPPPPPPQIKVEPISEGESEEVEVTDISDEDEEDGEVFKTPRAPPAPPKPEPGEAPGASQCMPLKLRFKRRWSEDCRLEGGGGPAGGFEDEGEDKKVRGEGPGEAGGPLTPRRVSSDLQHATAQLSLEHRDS
Method in brief: as §1

ETV3L = target: T7, ETV3L (Homo sapiens, UniProt Q6ZN32 1-361); conditions: protein: recombinant; tags: N-terminal GST; dsDNA, one strand shown
T7 sequence: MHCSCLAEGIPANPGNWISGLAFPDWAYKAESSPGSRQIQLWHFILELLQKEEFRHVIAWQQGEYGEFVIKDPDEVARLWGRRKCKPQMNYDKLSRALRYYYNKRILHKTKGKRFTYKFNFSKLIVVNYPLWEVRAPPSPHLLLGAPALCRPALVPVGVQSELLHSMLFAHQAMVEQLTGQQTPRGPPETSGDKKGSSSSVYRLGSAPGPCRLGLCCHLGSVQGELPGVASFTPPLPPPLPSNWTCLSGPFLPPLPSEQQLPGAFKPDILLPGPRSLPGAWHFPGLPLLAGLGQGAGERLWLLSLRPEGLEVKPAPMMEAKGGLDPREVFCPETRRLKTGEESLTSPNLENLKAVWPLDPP
Method in brief: as §1

ETS2 = target: T8, ETS2 (Homo sapiens, UniProt P15036 1-469); conditions: protein: recombinant; tags: N-terminal GST; dsDNA, one strand shown
T8 sequence: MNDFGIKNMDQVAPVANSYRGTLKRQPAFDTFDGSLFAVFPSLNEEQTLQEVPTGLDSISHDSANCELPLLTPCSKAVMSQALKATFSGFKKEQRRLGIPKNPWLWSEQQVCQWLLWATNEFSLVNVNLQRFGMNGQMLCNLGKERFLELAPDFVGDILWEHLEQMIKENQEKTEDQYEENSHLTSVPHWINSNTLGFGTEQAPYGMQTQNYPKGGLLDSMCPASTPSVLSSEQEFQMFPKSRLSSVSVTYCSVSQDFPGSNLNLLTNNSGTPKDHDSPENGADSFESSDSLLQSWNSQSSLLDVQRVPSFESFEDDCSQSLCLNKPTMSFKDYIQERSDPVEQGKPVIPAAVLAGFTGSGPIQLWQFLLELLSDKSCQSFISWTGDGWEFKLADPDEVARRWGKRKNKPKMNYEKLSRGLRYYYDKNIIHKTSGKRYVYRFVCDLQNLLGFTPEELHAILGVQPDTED
Method in brief: as §1

SPDEF = target: T9, SPDEF (Homo sapiens, UniProt O95238 1-335); conditions: protein: recombinant; tags: N-terminal GST; dsDNA, one strand shown
T9 sequence: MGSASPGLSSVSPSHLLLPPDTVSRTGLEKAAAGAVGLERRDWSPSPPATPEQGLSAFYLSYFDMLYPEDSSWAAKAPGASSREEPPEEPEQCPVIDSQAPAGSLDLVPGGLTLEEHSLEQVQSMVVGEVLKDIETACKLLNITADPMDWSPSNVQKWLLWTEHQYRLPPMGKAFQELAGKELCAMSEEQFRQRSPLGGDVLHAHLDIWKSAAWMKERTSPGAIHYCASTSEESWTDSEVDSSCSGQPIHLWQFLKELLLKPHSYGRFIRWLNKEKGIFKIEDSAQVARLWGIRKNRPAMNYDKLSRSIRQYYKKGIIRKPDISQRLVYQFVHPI
Method in brief: as §1

ETV7 = target: T10, ETV7 (Homo sapiens, UniProt Q9Y603 1-341); conditions: protein: recombinant; tags: N-terminal GST; dsDNA, one strand shown
T10 sequence: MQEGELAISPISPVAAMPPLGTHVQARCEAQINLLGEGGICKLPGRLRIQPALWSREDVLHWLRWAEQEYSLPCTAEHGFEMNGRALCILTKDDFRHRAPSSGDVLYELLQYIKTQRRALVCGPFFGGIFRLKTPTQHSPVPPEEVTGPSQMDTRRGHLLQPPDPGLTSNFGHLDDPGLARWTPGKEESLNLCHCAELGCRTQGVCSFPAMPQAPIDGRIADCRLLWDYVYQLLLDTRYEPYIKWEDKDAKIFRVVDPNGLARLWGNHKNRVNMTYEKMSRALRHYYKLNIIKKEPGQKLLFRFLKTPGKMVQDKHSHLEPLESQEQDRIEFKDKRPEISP
Method in brief: as §1

ELF5 = target: T11, ELF5 (Homo sapiens, UniProt Q9UKW6-2 1-255); conditions: protein: recombinant; tags: N-terminal GST; dsDNA, one strand shown
T11 sequence: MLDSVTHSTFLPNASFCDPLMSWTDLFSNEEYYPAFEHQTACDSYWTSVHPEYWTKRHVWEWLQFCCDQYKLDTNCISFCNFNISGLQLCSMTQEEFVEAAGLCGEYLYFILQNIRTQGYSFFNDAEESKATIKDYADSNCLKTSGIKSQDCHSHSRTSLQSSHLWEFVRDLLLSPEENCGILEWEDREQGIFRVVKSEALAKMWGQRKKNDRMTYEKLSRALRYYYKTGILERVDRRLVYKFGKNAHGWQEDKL
Method in brief: as §1

ETV3 = target: T12, ETV3 (Homo sapiens, UniProt P41162-2 1-143); conditions: protein: recombinant; tags: N-terminal GST; dsDNA, one strand shown
T12 sequence: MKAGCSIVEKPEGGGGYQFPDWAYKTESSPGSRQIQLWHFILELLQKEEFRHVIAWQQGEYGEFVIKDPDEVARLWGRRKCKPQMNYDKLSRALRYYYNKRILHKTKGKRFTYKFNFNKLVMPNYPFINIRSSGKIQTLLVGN
Method in brief: as §1

ETV6 = ETV6 (Homo sapiens, UniProt P41212 1-452); conditions: protein: recombinant; tags: N-terminal GST; dsDNA, one strand shown
Sequence of ETV6 (P41212 whole entry): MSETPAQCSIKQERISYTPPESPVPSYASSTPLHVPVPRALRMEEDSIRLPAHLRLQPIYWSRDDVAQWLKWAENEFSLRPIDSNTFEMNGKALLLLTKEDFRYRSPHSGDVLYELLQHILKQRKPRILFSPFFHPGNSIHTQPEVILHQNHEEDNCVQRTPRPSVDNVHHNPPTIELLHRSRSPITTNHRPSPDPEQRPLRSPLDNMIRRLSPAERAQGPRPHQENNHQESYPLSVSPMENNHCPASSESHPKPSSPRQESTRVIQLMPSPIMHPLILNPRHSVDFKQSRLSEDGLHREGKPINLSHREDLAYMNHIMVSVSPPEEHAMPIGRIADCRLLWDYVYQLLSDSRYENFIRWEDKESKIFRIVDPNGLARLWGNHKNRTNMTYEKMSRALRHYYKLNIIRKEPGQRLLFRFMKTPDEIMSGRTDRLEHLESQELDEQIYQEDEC
Method in brief: as §1

GATCTT was tested, and the binding signal (FEV) was 1.14 fold enrichment (6-mer frequency, TF over GST control), the binding signal (ETV5) was 1.21 fold enrichment (6-mer frequency, TF over GST control) and the binding signal (HSF1) was 1.62 fold enrichment (6-mer frequency, TF over GST control). The binding signal (SPIC) was 1.42 fold enrichment (6-mer frequency, TF over GST control), the binding signal (ELF4) was 1.26 fold enrichment (6-mer frequency, TF over GST control) and the binding signal (ELK4) was 1.23 fold enrichment (6-mer frequency, TF over GST control). The binding signal (ETV2) was 1.18 fold enrichment (6-mer frequency, TF over GST control), the binding signal (ELF3) was 1.43 fold enrichment (6-mer frequency, TF over GST control) and the binding signal (CRX) was 1.71 fold enrichment (6-mer frequency, TF over GST control). For the same sequence, the binding signal (ETV1) was 1.25 fold enrichment (6-mer frequency, TF over GST control), the binding signal (ERF) was 1.15 fold enrichment (6-mer frequency, TF over GST control) and the binding signal (ETV3L) was 1.15 fold enrichment (6-mer frequency, TF over GST control). The binding signal (ETS2) was 1.15 fold enrichment (6-mer frequency, TF over GST control), the binding signal (SPDEF) was 1.42 fold enrichment (6-mer frequency, TF over GST control) and the binding signal (ETV7) was 1.28 fold enrichment (6-mer frequency, TF over GST control). For the same sequence, the binding signal (ELF5) was 1.29 fold enrichment (6-mer frequency, TF over GST control), the binding signal (ETV3) was 1.24 fold enrichment (6-mer frequency, TF over GST control) and the binding signal (ETV6) was 1.14 fold enrichment (6-mer frequency, TF over GST control).
